# According to PubChem BioAssay (EPA / NIEHS):
# Records with an inconclusive call do not appear. Calls of active or inactive are those of the source. The calls were made as follows: active = hit-call score of the fitted dose curve at least 0.9, where 1 is the maximum; inconclusive = response in the unintended direction; inactive = score below 0.9.
# Biological target: Nucleoli Translocation, AR (gene 367) (UniProt P10275)
# Test: UPITT_HCI_U2OS_AR_TIF2_Nucleoli_Agonist: University of Pittsburgh U2OS Androgen Receptor-Transcriptional Intermediary Factor 2 (AR-TIF2) Agonism High Content Imaging Assay for Nucleoli Translocation (AID 2283998)
# From the text: UPITT_AR_TIF2_PPIB is a cell-based, high-content imaging assay that uses U2OS, a human osteosarcoma cell line, expressing a human androgen receptor fused to red fluorescent protein and the coactivator TIF2 fused to green fluorescent protein. UPITT_HCI_U2OS_AR_TIF2_Nucleoli_Agonist is one of four assay components measured from the UPITT_AR_TIF2_PPIB assay. It is designed to make measurements of red fluorescence localized in the nucleolar region of the cell nucleus as detected with high-content fluorescent imaging.Data from the assay component UPITT_HCI_U2OS_AR_TIF2_Nucleoli_Agonist was analyzed into 1 assay endpoint. This assay endpoint, UPITT_HCI_U2OS_AR_TIF2_Nucleoli_Agonist, was analyzed in the positive analysis fitting direction relative to DMSO as the baseline of activity. Using a type of binding reporter, measures of receptor for gain-of-signal activity can be used to understand the binding at the pathway-level as it relates to the gene AR.
# Daughter plates containing 2 uL of 10 mM compounds in DMSO were prepared and replicated from the 384-well Library of Pharmacologically Active Compounds (LOPAC) master plates using the Bravo outfitted with a 384-well transfer head. Aluminum adhesive plate seals were applied with an Abgene Seal-IT 100 (Rochester, NY) plate sealer, and the plates were stored at -20 C in a Matrical MatriMinistore (Spokane, WA) automated compound storage and retrieval system. For screening, LOPAC daughter plates were withdrawn from -20C storage, thawed to ambient temperature, centrifuged 1-2 min at 50 g, and the plate seals were removed before the transfer of 98 uL of serum-free tissue culture medium (SFM) into wells using the BioTek Microflo liquid handler (BioTek, Winooski, VT) to generate a 200 uM intermediate stock concentration of library compounds (2.0% DMSO). The diluted compounds were mixed by repeated aspiration and dispensation using a 384-well P30 dispensing head on the Evolution P3 (EP3) liquid handling platform (PerkinElmer, Waltham, MA) and then 5 uL of diluted compounds was transferred to the wells of assay plates. In the LOPAC screen, compounds were individually tested at a final concentration of 20 uM (0.2% DMSO). After the diluted compounds had been transferred from the daughter plates to the primary HCS assay plates, aluminum adhesive plate seals were applied and the diluted daughter plates were stored frozen at -20C. To confirm active compounds identified in the primary screen, we withdrew the LOPAC daughter plates containing the 200 uM intermediate concentration of library compounds (2.0% DMSO) from -20C storage, thawed them to ambient temperature, centrifuged them for 1-2 min at 50 g, and removed the plate seals. A work list was generated to direct the Multiprobe Janus liquid handling platform (PerkinElmer) to cherry pick 75 uL from the wells of the diluted daughter plates that were flagged active in the primary screen and to reformat these into a 384-well plate hit confirmation daughter plate. Five microliters of primary HCS active compounds was then transferred into triplicate wells of assay plates using a 384-well P30 dispensing head on the Evolution P3 (EP3) liquid handling platform (PerkinElmer). […] Daughter plates containing 2 uL of the serially diluted compounds in DMSO were prepared and replicated from the 384-well serial dilution master plates using the Bravo outfitted with a 384-well transfer head. Aluminum adhesive plate seals were applied and plates were stored at -20C. For testing in the bioassays, daughter plates were withdrawn from -20C storage, thawed to ambient temperature, centrifuged for 1-2 min at 50 g, and the plate seals were removed before the transfer of 38 uL of SFM into wells using the BioTek Microflo liquid handler (BioTek) to generate an intermediate stock concentration of library compounds ranging from 1.95 to 500 uM (5.0% DMSO). […]
# Sequence of Nucleoli Translocation, AR (gene 367) (P10275 whole entry, looked up): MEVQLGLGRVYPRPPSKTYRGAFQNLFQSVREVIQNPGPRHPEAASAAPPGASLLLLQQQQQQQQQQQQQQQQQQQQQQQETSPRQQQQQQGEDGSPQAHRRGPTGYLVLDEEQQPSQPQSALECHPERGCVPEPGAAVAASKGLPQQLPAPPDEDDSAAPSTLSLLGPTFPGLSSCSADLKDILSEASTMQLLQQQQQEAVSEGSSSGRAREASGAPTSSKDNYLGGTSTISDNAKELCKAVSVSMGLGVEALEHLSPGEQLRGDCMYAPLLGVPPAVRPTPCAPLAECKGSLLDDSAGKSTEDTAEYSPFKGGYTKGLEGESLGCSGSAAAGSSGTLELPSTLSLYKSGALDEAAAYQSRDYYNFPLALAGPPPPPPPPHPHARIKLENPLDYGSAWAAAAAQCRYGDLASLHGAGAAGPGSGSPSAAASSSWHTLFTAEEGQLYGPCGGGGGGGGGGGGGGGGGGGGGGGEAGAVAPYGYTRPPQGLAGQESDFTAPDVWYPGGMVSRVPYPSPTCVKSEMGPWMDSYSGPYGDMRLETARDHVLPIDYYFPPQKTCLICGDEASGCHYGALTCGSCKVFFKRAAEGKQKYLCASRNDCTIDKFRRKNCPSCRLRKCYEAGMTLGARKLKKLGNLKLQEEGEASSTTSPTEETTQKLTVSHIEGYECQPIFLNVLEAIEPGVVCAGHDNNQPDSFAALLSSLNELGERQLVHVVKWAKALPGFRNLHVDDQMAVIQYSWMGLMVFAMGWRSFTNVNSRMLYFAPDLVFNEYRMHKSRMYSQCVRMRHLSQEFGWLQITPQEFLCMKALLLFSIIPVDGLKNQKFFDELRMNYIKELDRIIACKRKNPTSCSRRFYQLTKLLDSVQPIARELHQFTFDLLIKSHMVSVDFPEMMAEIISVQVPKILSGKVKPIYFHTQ
Structure (SMILES),outcome,AC50
COC(=O)CSc1cc(N=c2sc(=O)n3n2CCCC3)c(F)cc1Cl,inactive,
CCSC(=O)N(CC(C)C)CC(C)C,inactive,
O=C(c1ccc(O)cc1O)c1ccc(O)cc1O,inactive,
O=C(c1ccccc1)C1CCCCC1,inactive,
C[C@]12CC[C@@H]3c4ccc(O)cc4C[C@@H](CCCCCCCCCS(=O)CCCC(F)(F)C(F)(F)F)[C@H]3[C@@H]1CC[C@@H]2O (stereo partly drawn),inactive,
O=C(O)C1(C(=O)Nc2ccc(Cl)cc2Cl)CC1,inactive,
CC(C)(c1ccc(O)cc1)c1ccc(O)cc1,,73.3 µM (active)
CCOC(=O)COc1cc(-n2ncc(C(F)(F)F)c(C)c2=O)c(F)cc1Cl,inactive,
CCCOC(=O)c1ccc(C(=O)OCCC)nc1,inactive,
Cc1nn(C)c(Oc2ccccc2)c1C=NOCc1ccc(C(=O)OC(C)(C)C)cc1,inactive,
N#CSCSc1nc2ccccc2s1,,13 µM (active)
CSC(=O)c1cccc2nnsc12,inactive,
CCCN(CCC)C(=O)SCC,inactive,
